SMILES strings stand for the structures. Screen size: about 52,000 compounds; about 4,300 (8.3%) were called active. Rule as the data show it: active = survival mostly below about 52% (no sharp cut-off); inactive = mostly above about 56%. For the sample, actives were picked, then their nearest neighbours and some compounds at random.

This passage reports survival results from PubChem BioAssay AID463173 (ICCB-Longwood Screening Facility, Harvard Medical School, 2010).

This experiment deals with DeltatarO mutant. The experiment in a line: S. aureus survival, RN4220 and DeltatarO strains – OD600, teichoic acid synthesis inhibitors, primary screen (AID 463173). The following applies: S. aureus RN4220 wild type/DeltatarO growth, OD600, 18 h, hits give low values, screened at 18.75 µg/mL (by protocol).
With `O=C(Cn1c(=O)nc(-c2ccccc2F)c2cc(Cl)ccc21)Nc1ccccc1C(F)(F)F`, the survival is 96% (inactive).

With `Cc1oc2ncn(CC(C)C)c(=O)c2c1C(=O)NCCCN1CCCCC1C` (stereo unspecified), the survival is 87% (inactive).

Take `Cc1cccc(OC(=O)c2snnc2C)c1`: the survival is 88% (inactive).

For `COc1ccc(NC(=O)CSc2nc(C)cc(C)c2C(=O)Nc2ccccc2OC)cc1`, the survival is 51% (inactive).

As to `COc1ccc(NC(=O)c2nc(SCc3ccc(F)cc3)ncc2Cl)cc1`, the survival is 69% (inactive).

Turning to `COc1cccc(-c2cc(C(F)(F)F)nc(NCCc3ccccc3)n2)c1`, the survival was -8% (active).

As for `COc1ccc(CNC(=O)C(=O)Nc2c3c(nn2-c2ccccc2)CSC3)cc1`, the survival is 86% (inactive).

As for `O=C(CCN1C(=O)CSC1=O)Nc1ccccc1`, the survival was 114% (inactive).

Turning to `Cc1[nH]c(=O)[nH]c(=O)c1NC(=O)c1ccccc1`, the survival is 88% (inactive).

With `Cc1ccc(CSc2oc(-c3ccco3)nc2S(=O)(=O)c2ccc(Br)cc2)cc1`, the survival is 56% (inactive).

Turning to `C=CCn1c(C)c(C=C(C#N)C#N)c2ccccc21`, the survival is 99% (inactive).

With `COc1ccc(CNC(=O)CCc2c(C)nc3c(c2C)c(=O)n(C)c(=O)n3C)cc1`, the survival is 115% (inactive).

For `CCC(C)(C)NC(=O)C(NS(=O)(=O)c1cccs1)c1ccccc1` (stereo unspecified), the survival is 84% (inactive).

For the compound `Cc1ccc(-n2nc(C(=O)N3CCCCC3)c(=O)n(C)c2=O)cc1`, the survival was 52% (active).

As for `Cc1cccc(OCCCn2c(CCNC(=O)C(C)(C)C)nc3ccccc32)c1`, the survival is 77% (inactive).

`CCOc1ccccc1C1C(C(=O)Nc2ccccc2OC)=C(C)Nc2nc3ccccc3n21` (stereo unspecified): the survival was 59% (active).

As for `CCOc1cc(C(=O)Nc2ccc(-c3nc4cc(Cl)ccc4o3)cc2)cc(OCC)c1OCC`, the survival is 67% (inactive).

As for `O=C(Nc1nncs1)C1c2ccccc2Oc2ccccc21`, the survival was 108% (inactive).

For `O=C(Nc1nnc(S(=O)(=O)Nc2ccccc2)s1)c1ccccc1Cl`, the survival is 52% (inactive).

Regarding `O=C(CSc1nccn1C1CCCC1)Nc1ccc(C(F)(F)F)cc1`, the survival was 101% (inactive).

Take `CCN(CC)c1ccc(NC(=O)CCS(=O)(=O)c2cc3c(cc2Cl)NC(=O)CO3)c(C)c1`: the survival is 86% (inactive).

Regarding `COc1ccc(CNC(=O)C(=O)NCC(c2cccs2)S(=O)(=O)c2cccs2)cc1` (stereo unspecified), the survival was 89% (inactive).

`Cc1ccc(N2CCN(c3nc4ccccc4n4nnnc34)CC2)c(C)c1`: the survival was 105% (inactive).

For the compound `O=C1c2[nH]nc(-c3ccccc3)c2C(c2ccccc2)N1c1cccc(C(F)(F)F)c1` (stereo unspecified), the survival was 20% (active).

Take `O=C(CN1C(=O)COc2ccc(S(=O)(=O)N3CCOCC3)cc21)N1CCN(c2ccc(Cl)cc2)CC1`: the survival is 92% (inactive).

Take `Cc1ccc(-c2nc(S(=O)(=O)c3ccc(C)cc3)c(N3CCN(c4ccccc4)CC3)o2)cc1`: the survival is 97% (inactive).

With `COc1ccc(CNC(=O)c2sc3nc[nH]c(=O)c3c2C)cc1`, the survival was 75% (inactive).

Turning to `CCN(Cc1ccccc1)C(=O)Cn1c(=O)n(-c2ccc(C)c(C)c2)c(=O)c2c(C)c(C)sc21`, the survival is 84% (inactive).

For `C=CCc1cccc2cc(C(=O)Nc3ccc(F)cc3)c(=O)oc12`, the survival is 44% (active).

For `Cc1cc(NC(=O)c2cc(-c3ccc(Cl)cc3)on2)nn1Cc1ccc(Cl)cc1`, the survival was 140% (inactive).

As to `CCOc1ccc(OCC)c(NC(=O)c2nnn(Cc3cc(Br)ccc3OC)c2N)c1`, the survival is 61% (inactive).

For `Cc1cc(C)c(-c2csc(-c3cc4ccccc4oc3=O)n2)cc1C`, the survival is 31% (active).

In the case of `COc1cc2nc(NCCc3ccccc3)n3nc(-c4cccnc4)nc3c2cc1OC`, the survival is 118% (inactive).

`Cc1cc(C)n2c(Nc3ccccc3C)c(-c3cccs3)nc2n1`: the survival was 84% (inactive).

For `Cc1ccc(CSc2ncccc2C(=O)O)cc1`, the survival is 87% (inactive).

For `CCOC(=O)c1c(C)oc2nc(C)nc(NCc3ccccc3OCC)c12`, the survival is 102% (inactive).

In the case of `COc1cccc(-c2cc(C(F)(F)F)nc(-n3nc(C)c(Br)c3C)n2)c1`, the survival was 41% (active).

On to `Cc1ccc(S(=O)(=O)Cn2nnnc2CN2CCC(Cc3ccccc3)CC2)cc1`, for which the survival is 100% (inactive).

In the case of `CCOc1ccc(NC(=O)CSc2nccn2Cc2ccco2)cc1`, the survival is 91% (inactive).

In the case of `COc1ccccc1/C=C(\C#N)c1nc(-c2cc3ccccc3oc2=O)cs1`, the survival is 56% (active).

Consider `O=C(Cn1c(-c2cccs2)cc2cc(F)ccc21)N1CCN(c2ccccc2)CC1`, for which the survival was 71% (inactive).

With `COc1ccccc1N1CCN(C(=O)c2cc3c(=O)n(C)c4ccccc4c3s2)CC1`, the survival is 73% (inactive).

Take `COc1ccc2oc(=O)c(C(=O)N3CCN(c4cc(Cl)ccc4Cl)CC3)cc2c1`: the survival was 48% (active).

Take `Cc1ccc(NC(=O)c2cc(S(=O)(=O)NCCC3=CCCCC3)ccc2F)cc1C`: the survival is 20% (active).

Regarding `CCOC(=O)/C(C#N)=C\c1ccc(-c2cccc(C(F)(F)F)c2)o1`, the survival was 84% (inactive).

`CCc1ccc(C2c3c(-c4ccccc4O)n[nH]c3C(=O)N2Cc2ccncc2)cc1` (stereo unspecified): the survival was 22% (active).

With `COCCc1nn2c(=O)cc(COC(=O)c3ccccc3C)nc2s1`, the survival was -5% (active).

In the case of `COc1ccc(S(=O)(=O)N(C)CC(=O)NCc2ccc3c(c2)OCO3)cc1`, the survival was 89% (inactive).

As to `CCOc1ccccc1NC(=O)CCc1nc(-c2cccc(C)c2)no1`, the survival is 73% (inactive).

`O=C(O)CCN1CCCC1`: the survival is 78% (inactive).

In the case of `CCCCc1ccc(C(=O)N/C(=C\c2ccc(C)cc2)C(=O)NC2CCCCC2)cc1`, the survival was 66% (inactive).

As for `CC(C)(C)c1ccc(C(=O)Nc2ccc(-c3nc4ccccc4o3)c(O)c2)cc1`, the survival was 69% (inactive).

With `CCOc1ccc(OCC)c(S(=O)(=O)n2cnc3cc(C)c(C)cc32)c1`, the survival was 104% (inactive).

Take `CC(C)NC(=O)Cn1c(SCC(=O)N2CCc3ccccc32)nc2ccccc21`: the survival is 97% (inactive).

Take `CCOC(=O)c1c(C)oc2nc(C)nc(NCCc3ccc(SC)cc3)c12`: the survival is 83% (inactive).

As to `COc1cc(NC(=O)Cn2c(=O)oc3cc(S(=O)(=O)N4CCCCCC4)ccc32)cc(OC)c1`, the survival is 95% (inactive).
